# Hits are enriched below; roughly 19% of the tested compounds scored in any of these assays.
# TGFb inhibitor: blocks TGF-b signaling; HepG2 CAGA-GFP TGF-b/SMAD3 reporter, GFP fluorescence, 18 h; TGF-beta stimulated, 500 pg/mL final; Potency, µM (doses to about 46.1 µM), usual class: inhibitors; 410,000 tested, 1.2% active; AID 588855; also: nearly all actives have a fitted effect of over 65% in size
#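 TGF-beta reporter screen: HEPG2 CAGA-GFP, 1% FBS, 500 pg/mL TGF-beta final, 18 h; per-cell GFP summed per well; curves fitted and categorized by class.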
# HepG2 tox: kills HepG2 cells in TGF-b inhibitor counter-screen | HepG2 CAGA-GFP viability, ATP luminescence, 18 h | Potency, µM (doses to about 46.1 µM), actives largely listed as cytotoxic | 410,000 tested, 0.76% active | AID 588856
#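 HepG2 CAGA-GFP cells (1000/well, DMEM with 1% FBS) received compound, then TGF-beta at 500 pg/mL final, and were incubated 18 hours at 37 degrees C. Viability was read by CellTiter-Glo luminescence. Media-only wells were set as complete cell-killing and DMSO as no toxicity.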
# TDP1 block: TDP1 (human) enzyme inhibition. Q9NUW8. recombinant TDP1, AlphaScreen DNA substrate cleavage. Potency, µM (highest dose often 130 µM), hits mostly inhibitors. 350,000 tested, 0.28% active. AID 485290; also: nearly all actives have a fitted effect of over 40% in size
# Target sequence (Q9NUW8 whole entry, looked up): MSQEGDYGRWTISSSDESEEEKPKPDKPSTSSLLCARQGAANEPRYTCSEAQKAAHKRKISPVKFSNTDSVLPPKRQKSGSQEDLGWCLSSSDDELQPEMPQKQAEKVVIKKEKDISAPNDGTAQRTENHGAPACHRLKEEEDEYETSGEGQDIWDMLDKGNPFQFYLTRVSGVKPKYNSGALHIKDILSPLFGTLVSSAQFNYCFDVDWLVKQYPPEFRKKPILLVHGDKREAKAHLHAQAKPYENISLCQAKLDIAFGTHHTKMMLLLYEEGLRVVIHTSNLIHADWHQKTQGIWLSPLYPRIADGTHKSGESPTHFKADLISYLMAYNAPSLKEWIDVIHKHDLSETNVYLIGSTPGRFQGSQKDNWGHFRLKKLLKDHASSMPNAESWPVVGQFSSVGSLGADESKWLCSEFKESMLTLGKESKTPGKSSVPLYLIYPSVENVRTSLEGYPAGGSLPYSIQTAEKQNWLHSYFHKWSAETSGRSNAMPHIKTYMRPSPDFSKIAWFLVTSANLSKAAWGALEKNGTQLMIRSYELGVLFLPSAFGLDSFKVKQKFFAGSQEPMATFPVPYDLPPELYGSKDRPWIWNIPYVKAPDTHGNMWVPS
#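 Signal: AlphaScreen proximity between streptavidin donor and anti-FITC acceptor beads on intact substrate. Reaction: Tdp1 1 nM, substrate 15 nM final, 5 min RT after 15 min compound preincubation.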
# TDP1 cell CPT: DT40-hTDP1 cell growth loss with CPT. chicken DT40 Tdp1-/-;hTDP1 cells + 20 nM CPT, ATP luminescence, 48 h. Potency, µM (doses to about 46.2 µM), actives largely listed as inhibitors. 420,000 tested, 12% active. AID 686979; also: nearly all actives have a fitted effect of over 55% in size
#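 Chicken DT40 Tdp1-/- cells complemented with human TDP1, 400 cells/well, exposed to compounds plus 20 nM camptothecin for at least 48 h at 37 C; viability read as ATP content by CellTiter-Glo luminescence.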
# IL-1B inflam inh: inflammasome signaling inhibition, IL-1 beta readout | THP-1 LPS/ATP IL-1B secretion, AlphaLISA, 16 h; hits give low values | activity change, % at 57.5 µM | 360,000 tested, 4.7% active; in the data active = activity change below about -50%; inconclusive = mostly about -30% to -49%
#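 THP-1 cells pretreated 1 hr with compounds (up to 57.5 uM final), then stimulated with LPS (250 ng/mL final) plus ATP (1.25 mM final); secreted IL-1B measured by AlphaLISA after 16 hr, decreased signal indicating inhibition.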
# TDP1 cell noCPT: qHTS for Inhibitors of human tyrosyl-DNA phosphodiesterase 1 (TDP1): qHTS in cells in absence of CPT; DT40 Tdp1-/- hTDP1 cells, no CPT, ATP luminescence, 48 h; Potency, µM (top dose mostly 46.2 µM), usual class: inhibitors; 420,000 tested, 15% active; also: nearly all actives have a fitted effect of over 55% in size
#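 Seeded 400 DT40-hTDP1 cells/well (vehicle DMSO, no 20 nM CPT); pinned compounds; ≥48 hr at 37 °C; CellTiter-Glo luminescence as viability measure.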
# A number is an active result; 0 = inactive; ? = inconclusive; - = no result given; [ ] = remark or other dose. Unless noted, calls follow the shape of the dose curve; as a rule, active = well fitted curve in the direction sought with a large enough effect; inconclusive = small, poorly fitted or top-dose-only effect, or another doubt; inactive = no such curve, though single readings can be large; an effect the other way counts as inactive or inconclusive.
SMILES,TGFb inhibitor,HepG2 tox,TDP1 block,TDP1 cell CPT,IL-1B inflam inh,TDP1 cell noCPT
COc1ccc(N(Cc2cccs2)C(=O)COc2ccc([N+](=O)[O-])cc2)cc1,0,0,0,?,-,26µM
Cc1ccccc1CNC(=O)c1oc2c(c1C)-c1nn(Cc3ccc(Cl)cc3)cc1CC2,0,0,0,?,-,16µM
COc1ccc2nc(C)cc(Nc3ccc(Cl)c(Cl)c3)c2c1,?,11µM,0[12.3 µM],2.1µM,-,1.8µM
COc1cccc(C(=O)Nc2ccc(S(=O)(=O)N(Cc3ccccc3)c3ccccc3)cc2)c1,0,0,0,?,-,5.8µM
COc1cccc(C(=O)NC(=S)Nc2ccccc2N2CCOCC2)c1,0,0,0,?,0,?
COC(=O)CNC(=O)[C@@]1(C)C=C[C@@H](Cc2ccccc2)N1C(=O)OC,-,-,0,-,-,-
COc1ccc(OC(F)(F)F)cc1CC1(C)C(=O)Nc2ccc(S(=O)(=O)NC3CCCCC3)cc21 (stereo not drawn),?,0,-,20.6µM,0,?
COc1ccc(N(CC(=O)NC2CCCC2)C(=O)CCC(=O)Nc2cc(C)on2)cc1OC,0,0,0,0,0,0
CCOC(=O)N1CCC(Nc2c(OCC)c(=O)c2=O)CC1,0,0,0,0,0,0
COCCCN1C(=O)C(=O)/C(=C(/O)c2ccc(S(=O)(=O)N3CCOCC3)cc2)C1c1ccc(C)cc1 (stereo not drawn),0,0,0,0,0,0
CC(C)(C)OC(=O)N1CCC(c2c(C(=O)N3CCN(C4CCCCC4)CC3)cnn2-c2ccc(F)cc2)CC1,0,0,0,0,0,0
C=CCn1c(O)c(N=O)c2cc(C)ccc21,0,0,0,0,-52,?
CO[C@H]1C[C@@H]2CC[C@@H](C)[C@@](O)(O2)C(=O)C(=O)N2CCCC[C@H]2C(=O)O[C@H]([C@H](C)C[C@@H]2CC[C@@H](OCCO)[C@H](OC)C2)CC(=O)[C@H](C)/C=C(\C)[C@@H](O)[C@@H](OC)C(=O)[C@H](C)C[C@H](C)/C=C/C=C/C=C/1C,-,-,-,0.042µM,-,0.027µM
CC(C)(C)c1ccc(C(=O)N/C(=C\c2cccs2)C(=O)N2CCOCC2)cc1,0,0,0,0,0,21µM
CCOC(=O)c1c(C)sc2c1N(C(=O)CN(CC)CC)c1ccccc1S2,0,0,0,?,0,20.6µM
COc1ccc(CCNC(=O)C(=O)NCC2OCCN2S(=O)(=O)c2ccc3c(c2)OCCO3)cc1OC (stereo not drawn),0,0,0,?,0,?
CC(C)c1ccc(S(=O)(=O)Nc2cc3c(cc2NCc2ccccc2)n(C)c(=O)n3C)cc1,?,0,0[12.3 µM],?,-,?
CN(Cc1ccccc1F)c1nc(-c2cccs2)nc2ccccc12,0,0,0,?,0,?
COC(=O)C1CC(c2ccc(Cl)cc2)=NO1 (stereo not drawn),0,0,0,0,0,0
CC(=O)OCCNc1cc(Sc2nc3ccccc3[nH]2)c2nonc2c1[N+](=O)[O-],?,0,0,2.3µM,-101,4.1µM
Cc1ccc(N2CCN(C(=O)NCc3noc4ccc(C)cc34)CC2)c(C)c1,?,0,0,?,-,?
O=C(CNC(=O)c1cc(S(=O)(=O)N2CCCCC2)ccc1N1CCOCC1)Nc1ccc(F)c(F)c1,0,0,-,0,0,0
Cc1ccc(-c2nn(-c3ccccc3)cc2C=C2C(=O)CC(C)(C)CC2=O)cc1,?,0,0,15µM,0,?
COc1cc2cc(/C=C/C(=O)c3ccco3)c(Cl)nc2cc1OC,?,13µM,0,4.1µM,0,4.6µM
OC(CC1CC12c1ccccc1-c1ncccc12)(c1ccccc1)c1ccccc1 (stereo not drawn),?,0,0,?,?,16µM
SMILES,TGFb inhibitor,HepG2 tox,TDP1 block,TDP1 cell CPT,IL-1B inflam inh,TDP1 cell noCPT
CCCCNC(=O)CNC(=O)c1nn(-c2ccc(OC)c(OC)c2)c(=O)c2ccccc12,0,0,-,0,0,?
CCc1nc2ccc(C(=O)Nc3cc(-c4ccccc4)ccc3OC)cn2c1N(CC)Cc1cccc(Br)c1,0,0,-,?,?,?
COc1ccc(NC(=O)CCCc2nnc3n(C(C)C)c(=O)c4sccc4n23)cc1Cl,0,0,0,13µM,-,23µM
Fc1cccc(CCN2C(=S)NC[C@@H]2Cc2ccccc2)c1,?,0,0,21µM,0,?
COc1cccc(CNC(=O)CN2N=C(c3ccc(C)cc3)CCC2=O)c1,0,0,0,0,-,0
CC(=O)COc1cccc2ccc(/C=C/c3ccc(Br)s3)nc12,?,0,-,21µM,0,?
CN(C)CCCc1cc(C(=O)Nc2ccc(-c3ccncc3)cc2)ccc1O,-,-,0,?,-,?
NC(=O)NC(=O)COC(=O)c1ccc(Cl)c(S(=O)(=O)N(Cc2ccccc2)c2ccc(Cl)cc2)c1,0,0,0,0,0,0
O=C(Nc1nc2ccccc2s1)c1ccc([N+](=O)[O-])o1,?,0,-,14.6µM,-67.8,8.2µM
COCC1CCCN(Cc2nc(C(c3ccccc3)c3ccccc3)no2)C1 (stereo not drawn),0,0,0,?,0,18.4µM
C/C=C/C(=O)Nc1nnc(C2CCCCC2)s1,0,0,0,?,-87.7,0
Cc1ccccc1-c1csc(C(O)(c2ccccc2)C(F)(F)F)n1 (stereo not drawn),?,0,-,?,0,?
Cc1ccc(-c2noc(CN(C(=O)c3ccc(C(C)(C)C)cc3)C(C)C)n2)cc1,0,0,0,?,-,?
O=C(c1ccc2c(c1)N(Cc1ccccc1)C(=O)c1ccccc1S2(=O)=O)N1CCc2ccccc21,-,0,0,4.1µM,-,3.3µM
Cc1ccc(C#CC2C=CC(Oc3ccc4c(c3)OCO4)C(CO)O2)c(C)c1 (stereo not drawn),-,-,0[21 µM],-,-,-
CCOC(=O)C1(C)NC(c2cccs2)C2C(=O)N(c3ccc(OC)cc3)C(=O)C21 (stereo not drawn),0,0,0,10µM,0,18µM
Cc1ccc(CNc2nc(NC(C)C)nc3ccsc23)c(C)c1,?,0,-,23µM,0,?
CC(=O)Nc1ccc(-c2ccnc3c2CC(C)(C(=O)NCCc2ccccc2)O3)cc1 (stereo not drawn),0,0,-,?,0,0
CC1=NNC(=O)/C1=C\c1cn(-c2ccccc2)nc1-c1ccc(Cl)cc1,3.5µM,0,0,5.2µM,-119,5.2µM
CCOC(=O)c1c(-c2ccccc2)csc1NC(=S)N(CC)CC,0,0,0,0,0,?
CCOC(=O)C1CCCN(C(=O)Cn2nc(CC)n3c(cc4occc43)c2=O)C1 (stereo not drawn),?,0,0,?,-,?
CCCC[C@@H]1C[C@H]1C(NC(=O)c1ccccc1)c1ccc(-c2ccccc2)cc1 (stereo partly drawn),-,-,0,-,-,-
CCCC(=O)n1nc(-c2ccco2)nc1SCc1ccccc1,0,0,0,3.66µM,0,?
